An excerpt weighted towards active compounds, which were near 4.1% of everything screened.
MEKK3 PB1 HTS = raises or lowers MEK5 binding to the human MEKK3 PB1 domain; bead-based flow cytometry, Alexa488-MEK5 binding to MEKK3; actives lie on both sides; 0 = blocked by unlabeled MEK5, 100 = vehicle; binding response (% of control), % at 10 µM; hit rate 1.4% among 290,000; AID 1529;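 active = binding response more than 3 SD above or below the average of its plate-row segment, actives on both sides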;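 also: Alexa488 bead fluorescence after subtracting the streptavidin-only scavenger bead signal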
Target sequence (Q99759 whole entry, looked up, the tested form may be a part): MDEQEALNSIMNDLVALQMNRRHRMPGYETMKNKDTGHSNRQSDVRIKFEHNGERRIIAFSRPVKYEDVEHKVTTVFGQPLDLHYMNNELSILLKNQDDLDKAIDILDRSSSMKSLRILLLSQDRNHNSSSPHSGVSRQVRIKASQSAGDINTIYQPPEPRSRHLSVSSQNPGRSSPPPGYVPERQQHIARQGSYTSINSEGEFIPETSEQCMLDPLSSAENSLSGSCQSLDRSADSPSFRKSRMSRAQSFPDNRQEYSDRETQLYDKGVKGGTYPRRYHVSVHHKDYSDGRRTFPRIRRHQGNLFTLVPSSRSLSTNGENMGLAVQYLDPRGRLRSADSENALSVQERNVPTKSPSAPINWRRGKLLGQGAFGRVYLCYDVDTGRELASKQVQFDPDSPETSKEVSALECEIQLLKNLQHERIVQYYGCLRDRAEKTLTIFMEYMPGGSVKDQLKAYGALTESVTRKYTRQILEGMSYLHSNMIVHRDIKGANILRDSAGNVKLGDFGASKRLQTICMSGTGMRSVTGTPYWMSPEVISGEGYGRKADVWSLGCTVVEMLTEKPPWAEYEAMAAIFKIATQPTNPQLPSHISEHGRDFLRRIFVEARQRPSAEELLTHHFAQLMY
MEKK2wt PB1 HTS = raises or lowers MEK5 binding to wildtype human MEKK2 PB1 domain. Q9Y2U5. bead flow cytometry, Alexa488-MEK5 binding to MEKK2 WT; actives lie on both sides. binding response (% of control), % at 10 µM. hit rate 1.1% among 290,000. AID 1531; in the data active = binding response below about 67% or above about 130%
CHT PAM = human CHT allosteric activation | CHT-expressing cells, membrane potential dye, choline EC20; stronger effect = higher value; LV-AA mutant CHT in HEK293 cells | B-score at 10 µM | hit rate 0.49% among 310,000;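 active = initial fluorescence not abnormally high and integrated response B-score, plate-corrected, over 3 SD above library mean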
MEKK2 mut-MEK5 = signal of MEK5 binding to mutant human MEKK2 PB1 domain; bead flow cytometry, Alexa488-MEK5 binding to MEKK2 mutant; percent response, % at 10 µM; hit rate 0.35% among 290,000; AID 1530; in the data active = percent response above about 24%, passing the limit was not always enough
Mot1-301 SUMO = SUMOylation pathway inhibition by Mot1-301 growth rescue; S. cerevisiae Mot1-301 growth rescue, ATP luminescence, 38.5C; percent above DMSO median, 100 means doubled; growth rescue, % at 18.8 µM; hit rate 1% among 320,000; AID 2716;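 active = every valid replicate shows activation above 250% relative to neutral control wells; inactive = the rest, any valid replicate at or below 250%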
CHT block = human CHT choline transport inhibition; B-score at 10 µM; AID 488975; Q9GZV3; CHT-expressing cells, membrane potential dye, choline response; stronger effect = lower value; hit rate 0.86% among 310,000;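 active = B-score over 3 SD under the library average, and starting fluorescence ratio not unusually high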;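 also: choline stimulus applied at its EC90 after an EC20 pre-addition; B-score computed on integrated fluorescence ratio after choline addition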
MEKK2wt confirm = raises or lowers MEK5 binding to wildtype human MEKK2, retest. shares compounds with MEKK3 PB1 HTS. bead flow cytometry, Alexa488-MEK5 binding to MEKK2 WT; actives lie on both sides. binding response (% of control), % at 10 µM. hit rate 2.4% among 5,900. AID 1892; in the data active = binding response below about 16% or above about 210%; inactive = in between
MEKK2mut confirm = signal of MEK5 binding to mutant human MEKK2, retest | shares compounds with MEKK3 PB1 HTS | bead flow cytometry, Alexa488-MEK5 binding to MEKK2 mutant | percent response, % at 10 µM | hit rate 2% among 5,900; in the data active = percent response mostly above about 71%, no sharp cut-off; inactive = mostly below about 38%;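 also: higher means compound restores mutant binding toward wildtype level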
MEKK3-MEK5 inh = MEKK3-MEK5 PB1 inhibition, single concentration confirmation; shares compounds with MEKK3 PB1 HTS; bead flow cytometry, Alexa488-MEK5 binding to MEKK3; stronger effect = lower value; binding response (% of control), % at 10 µM; hit rate 1.8% among 5,900;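 active = binding response below 72% of control, or above a set upper limit, though filed actives all read lower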
Hits are given with their value; . = inactive; / = no result given; [ ] = remark or other dose.

SMILES	MEKK3 PB1 HTS	MEKK2wt PB1 HTS	CHT PAM	MEKK2 mut-MEK5	Mot1-301 SUMO	CHT block	MEKK2wt confirm	MEKK2mut confirm	MEKK3-MEK5 inh
Cc1csc(NC(=O)c2nc3nc(C)cc(C)n3n2)n1	.	.	.	.	.	.	/	/	/
OCCCCNCc1cc(Br)ccc1OCc1ccccc1F	.	148.0	.	.	.	.	.	.	.
N#CC1=C(N)NC(SCc2ccc(F)cc2)=C(C#N)C12CCCCC2	82[inhibitor]	.	.	.	.	.	.	.	.
COc1ccccc1C(=O)NC(CCSC)C(=O)NCC(c1cccs1)N1CCOCC1 (centres undefined)	/	/	.	/	.	.	/	/	/
CCc1ccc(-c2nc(CN3CCC(C(=O)NCc4ccc(F)cc4)CC3)c(C)o2)cc1	.	145.0	.	.	.	.	.	.	.
COc1ccc(C(CC(=O)N2CCCC(C)C2)c2c(O)cc(OC)cc2OC)cc1 (centres undefined)	.	.	.	.	.	.	/	/	/
CCc1nnc(NC(=O)CSc2nnc(-c3ccc(NS(=O)(=O)c4ccccc4)cc3)o2)s1	.	.	.	.	.	.	/	/	/
CN(C)S(=O)(=O)N1CCc2ccccc21	.	.	.	.	.	.	/	/	/
COc1ccc(S(=O)(=O)N2CCC(n3cnc4ccccc43)CC2)cc1	.	.	.	.	.	.	/	/	/
O=C(CCCc1c[nH]c2ccccc12)NCC1COc2ccccc2O1 (centres undefined)	.	.	.	.	.	.	/	/	/
O=C(CSc1nccn1-c1ccccc1)NO	33[inhibitor]	.	.	51	.	.	.	.	.
Cc1csc(NC(=O)c2sc3nc(-c4cccs4)ccc3c2N)n1	.	66.0[inhibitor]	.	.	.	.	.	.	.
CCn1c(SCC(=O)N/N=C/C=C/c2ccco2)nnc1-c1ccccc1	128	.	.	.	.	.	.	.	.
Cc1ccc(C)c(NC(=O)c2nc(-c3ccccc3)n(-c3ccccc3)n2)c1	.	.	.	.	.	.	/	/	/
COc1cc(C(=O)NCc2nnc(SCC(=O)NCc3ccco3)o2)cc(OC)c1OC	.	.	.	.	.	.	/	/	/
COC(=O)c1cc(S(=O)(=O)N2CCCCCC2)cn1C	.	.	.	.	.	.	/	/	/
O=C(CSc1ccc(C(F)(F)F)cc1[N+](=O)[O-])Nc1ccc2ccccc2c1	194	.	.	.	.	.	.	.	.
C=CCNC(=S)NNc1nc2c(c(=O)[nH]1)C1(CCCC1)Cc1ccccc1-2	142	.	.	.	.	.	.	.	.
O=C(C[n+]1cc(-c2ccc(Cl)cc2)n2c1CCC2)Nc1nc(-c2ccc(F)cc2)cs1	.	177.0	.	.	.	.	.	.	.
COc1ccc2nc(C)cc(N/N=C/c3ccc(F)cc3)c2c1	69[inhibitor]	160	.	59	.	.	211	.	.
CCOc1ccccc1CNC(=O)C1CCC(=O)N1C(C)C (centres undefined)	.	.	.	.	.	.	/	/	/
CCN(CC(=O)Nc1ccc(OC)cc1)CC(=O)Nc1ccc(Cl)cc1F	.	.	.	.	.	.	/	/	/
Nc1nnc(CSCc2ccc(Cl)cc2Cl)s1	130.0	.	.	.	.	.	.	.	.
CCC(=O)N=c1ccn(C2=Nc3ccccc3NC2=C(C#N)C#N)cc1	.	.	.	.	.	.	/	/	/
COc1ccccc1C#Cc1ccc2c(=O)c3ccccc3n(C)c2c1	.	66.0[inhibitor]	.	.	.	.	.	.	.
SMILES	MEKK3 PB1 HTS	MEKK2wt PB1 HTS	CHT PAM	MEKK2 mut-MEK5	Mot1-301 SUMO	CHT block	MEKK2wt confirm	MEKK2mut confirm	MEKK3-MEK5 inh
Cc1cc(C)nc(SCC(=O)n2c3c(c4ccccc42)CCCC3)n1	153.0	.	.	.	.	.	.	.	.
Cc1ccc(C(=O)N/C(=C\c2ccc(-c3ccc(Cl)cc3)o2)C(=O)NCCCN(C)C)cc1	43.0[inhibitor]	.	.	.	.	.	.	.	.
COC(=O)c1cc(Cn2nc(C(=O)O)c3ccccc3c2=O)oc1C	.	.	.	.	.	.	/	/	/
Cc1nc(CN2CCOCC2)cc(=O)[nH]1	2.0[inhibitor]	2.0[inhibitor]	.	.	.	.	.	.	.
CCN(C(=O)CSc1nnnn1-c1ccccc1)c1c(N)n(Cc2ccccc2)c(=O)[nH]c1=O	67[inhibitor]	.	.	.	.	.	.	.	.
CCN(CCNC(=O)C1CCCN(Cc2nc(-c3ccc(OC)cc3)oc2C)C1)c1ccccc1 (centres undefined)	.	.	.	.	.	.	/	/	/
Cc1ccc(NC(=O)COC(=O)CC2CCCC2)cc1Cl	70[inhibitor]	.	.	.	.	.	.	.	.
O=C(CSc1nn(-c2ccccc2)c(=S)s1)Nc1ncccn1	.	.	.	.	.	.	/	/	/
CCN1C/C(=C/c2ccc(N3CCOCC3)cc2)C(=O)/C(=C/c2ccc(N3CCOCC3)cc2)C1	.	26[inhibitor]	.	.	.	.	.	.	.
C=CCNc1nc(N)c([N+](=O)[O-])c(NCCO)n1	.	.	.	.	.	.	/	/	/
COc1cc(C(=O)Nc2sc(C)c(C)c2C(=O)O)cc(OC)c1OC	.	.	.	.	.	.	/	/	/
Cc1ccc(Nc2nc3ccccc3n3cnnc23)cc1Cl	.	.	.	.	.	.	/	/	/
CN1CCN(C(=O)c2ccc(CSc3nc4ccncc4n3Cc3ccc(F)cc3)cc2)CC1	.	.	.	.	.	.	/	/	/
COCCC(=O)N(Cc1ccc2c(c1)OCO2)C(C(=O)NC1CCCCC1)c1ccncc1 (centres undefined)	.	.	.	.	.	.	/	/	/
CCOC(=O)CSc1ncc(-c2ccc([N+](=O)[O-])cc2)[nH]1	134	.	.	.	.	.	.	.	.
O=C1c2ccccc2S(=O)(=O)N1CC(O)Cn1ccc2ccccc21 (centres undefined)	.	31	.	81	.	.	.	.	.
NC(=O)C1CCN(c2ncc(C(F)(F)F)cc2Cl)CC1	130	.	.	.	.	.	.	.	.
COc1ccc(C(=O)CSc2nnc(CNC(=O)c3ccco3)n2C)cc1OC	.	.	.	.	.	.	/	/	/
COc1cccc(NC(=O)Cn2nc(Cc3cccnc3)c3ccccc3c2=O)c1	.	.	.	.	.	.	/	/	/
N=c1n(CC(=O)c2ccc(Br)s2)c2ccccc2n1Cc1ccccc1	.	158	.	.	.	.	.	.	.

Screens deposited in PubChem BioAssay by several laboratories.
